# High-throughput results deposited in PubChem BioAssay by several laboratories.
# GAA850 FXN act: activators of GAA850 frataxin (FXN) promoter | HEK293 lucGAA850 FXN promoter luciferase reporter, 24 h; percent of 10 µM SAHA response | hit rate 0.56% among 360,000 | AID 540364 | activation, % at 6 µM;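 active = activation above the average of all compounds screened plus 3 SD, cutoff fixed separately per campaign, cut at about 7.5% in these data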;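 note: 0% = DMSO wells and 100% = 10 µM SAHA wells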
# Wnt bcat act: Wnt/beta-catenin pathway activation. hit rate 1.2% among 300,000. Wnt/beta-catenin reporter cell assay, activator, plate reader. activation, % at 9.35 µM; in the data active = activation above about 30%, passing the limit was not always enough; inconclusive = no clear call, values can overlap the other calls;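 note: 0% = neutral control wells and 100% = positive control wells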
# MITF act: activators of MITF-driven TRPM1 promoter activity in SK-MEL-5 cells; SK-MEL-5 TRPM1-promoter luciferase, 24 h; % of positive control, neutral wells = 0; activation, % at 12.5 µM; hit rate 0.75% among 300,000; AID 588334;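 active = mean activation of at least 80% with every replicate also reaching 80%; inconclusive = mean reaches 80% but some replicate falls short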;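 note: 0% = neutral control wells and 100% = parthenolide positive control wells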
# AHR act: activates the human aryl hydrocarbon receptor. AHR-responsive luciferase reporter cells, luminescence. activation, % at 5 µM. hit rate 2.5% among 320,000; in the data active = activation above about 47%;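 note: 0% = vehicle wells and 100% = reference agonist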
# Target sequence (P35869 whole entry, looked up): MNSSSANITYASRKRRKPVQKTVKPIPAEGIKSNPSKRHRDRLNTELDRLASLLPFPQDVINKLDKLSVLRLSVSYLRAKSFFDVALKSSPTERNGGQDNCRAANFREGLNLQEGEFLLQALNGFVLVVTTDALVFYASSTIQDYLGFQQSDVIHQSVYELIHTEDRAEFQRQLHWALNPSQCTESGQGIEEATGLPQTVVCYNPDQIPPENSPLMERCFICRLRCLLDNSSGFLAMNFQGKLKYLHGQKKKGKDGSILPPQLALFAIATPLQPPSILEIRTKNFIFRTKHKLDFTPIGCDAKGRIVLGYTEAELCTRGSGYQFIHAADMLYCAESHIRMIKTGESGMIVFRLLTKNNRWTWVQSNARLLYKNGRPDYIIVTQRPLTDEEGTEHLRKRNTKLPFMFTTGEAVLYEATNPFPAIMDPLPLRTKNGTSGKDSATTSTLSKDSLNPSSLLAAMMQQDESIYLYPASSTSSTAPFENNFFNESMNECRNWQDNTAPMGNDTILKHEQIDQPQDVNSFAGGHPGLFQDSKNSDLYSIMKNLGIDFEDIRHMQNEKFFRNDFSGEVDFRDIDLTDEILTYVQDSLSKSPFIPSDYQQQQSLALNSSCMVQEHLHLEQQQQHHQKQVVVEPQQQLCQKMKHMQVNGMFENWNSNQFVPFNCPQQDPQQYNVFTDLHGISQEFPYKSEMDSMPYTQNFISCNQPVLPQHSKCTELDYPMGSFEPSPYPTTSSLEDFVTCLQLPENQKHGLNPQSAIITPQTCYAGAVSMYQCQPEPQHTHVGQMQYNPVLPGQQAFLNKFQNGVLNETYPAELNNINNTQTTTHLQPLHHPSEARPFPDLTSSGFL
# esBAF inh: SWI/SNF esBAF complex inhibition; mouse ES cells, Bmi1-luciferase knock-in reporter, 24 h; 100% = twice the neutral-well signal; reporter increase, % at 12.5 µM; hit rate 2% among 350,000; AID 602393; in the data active = activation above about 40%; inconclusive = no clear call, values can overlap the other calls;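 note: 0% = median of the plate's neutral control wells and 100% = double that signal; a rise in the Bmi1 reporter signal indicates esBAF inhibition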
# GAA30 counter: counter-screen for GAA850 frataxin promoter activators: GAA30 promoter activation; hit rate 66% among 1,900; HEK293 lucGAA30 FXN promoter luciferase, 24 h; DMSO = 0%, 5 µM ipriflavone = 100%; AID 588350; activation, % at 6 µM; shares compounds with GAA850 FXN act;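 active = mean activation above the mean of solvent-only control wells plus 3 SD, cut at about 22% in these data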;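 note: counterscreen of GAA850 promoter hits where activity marks nonselective or luminescence artifacts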
# FXN GAA850 conf: confirmation of GAA850 frataxin (FXN) promoter activators; shares compounds with GAA850 FXN act; activation, % at 6 µM; AID 588351; HEK293 lucGAA850 FXN promoter luciferase reporter, 24 h; 100% = activation by SAHA; hit rate 86% among 1,900;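 active = mean activation above a set limit taken from the primary screen, cut at about 8% in these data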;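 note: 0% = DMSO wells and 100% = 10 µM SAHA wells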
# * hit, by the source's call; ? = inconclusive; / = not tested or not shown; ! = not confirmed by another sample. In the library only some 4.2% were active in any assay of this set; here they are far more common.
SMILES,GAA850 FXN act,Wnt bcat act,MITF act,AHR act,esBAF inh,GAA30 counter,FXN GAA850 conf
Cn1ccnc1C(O)c1ccc(OCc2ccccc2)cc1 (stereo unspecified),7.7*,/,43,3,/,58*,18*
Cc1nc(-c2nc(-c3c(C(=O)NN)noc3C)cs2)cs1,8.3*,16,35,14,20,88*,27*
COC(=O)c1c(-c2ccccc2)csc1NC1=NS(=O)(=O)c2ccccc21,8.9*,/,54,16,/,125*,43*
COc1ccc(-n2ccnc(SCC(=O)NC3CCCC3)c2=O)cc1,1,1,-7,2,5,/,/
C[C@H](CO)N1C[C@H](C)[C@H](CN(C)Cc2ccc(Oc3ccccc3)cc2)Oc2ccc(NS(=O)(=O)c3cccs3)cc2C1=O,/,/,/,/,-4,/,/
O=C(NCC(F)(F)F)[C@@H]1[C@@H](CO)[C@@H]2Cn3c(cccc3=O)[C@H]1N2CC1CC1,/,/,/,/,-2,/,/
Cc1cc2c(cc1C)N(CC(=O)N1CCCC1)C(=O)CC(c1ccccc1)=N2,7.8*,27,/,4,39,78*,22*
CC(C)=CCC/C(C)=C/C=N/NC(=O)c1ccccc1[N+](=O)[O-],8.6*,/,-5,0,-2,17,5
C[C@@H]1CN([C@H](C)CO)C(=O)Cc2cc(NS(=O)(=O)c3ccccc3)ccc2O[C@@H]1CN(C)S(C)(=O)=O,/,/,/,/,3,/,/
COC(=O)[C@H](C)NC(=O)NCc1ccccc1F,9.4*,-1,5,-2,-3,18,6
CCOc1ccc(OCc2cccc(C(=O)N3CCCCCC3)c2)cc1,7.8*,-6,-46,-2,/,105*,35*
N#Cc1nc(-c2ccccc2Cl)oc1N1CCCCC1,8.7*,/,49,27,39,56*,26*
Cc1ccc(S(=O)(=O)Nc2ccc3c(c2)CC(=O)N([C@H](C)CO)C[C@@H](C)[C@H](CN(C)Cc2ccc(C(=O)O)cc2)O3)cc1,/,/,/,/,10,/,/
CC(=O)Nc1ccc(/C=N/Nc2nc3ccccc3s2)cc1,8.7*,57*,53,/,-38,123*,36*
CCCc1nc2ccccc2c2nc(N)nn12,8.5*,/,3,3,-6,16,7
O=c1[nH]c2ccccc2nc1/C=C/c1ccc(O)cc1,7.6*,10,61,/,51*,121*,35*
CCCNC(=O)[C@H]1[C@H](CO)[C@H]2Cn3c(cccc3=O)[C@@H]1N2C(=O)C1CCC1,/,/,/,/,1,/,/
Cc1ccc(N(CCCCN2C(=O)c3ccccc3C2=O)C(=O)c2cccc([N+](=O)[O-])c2)cc1,3,/,-2,-2,-1,/,/
CO[C@@H]1CN(C)C(=O)c2cc(NC(=O)NC3CCCCC3)ccc2OC[C@@H](C)N(CC2CC2)C[C@H]1C,/,/,/,/,3,/,/
COc1ccccc1CC(=O)Nc1ccc2c(c1)CCC2,4,2,9,-1,/,/,/
CCc1ccccc1Nc1nc(N)nc(CSCC(=O)Nc2ccc(C)c(C)c2)n1,12*,57*,-8,11,/,30*,16*
O=C(/C=N\O)NCCCNCc1ccccc1,21*,/,5,-1,2,26*,9.0*
O=C(CCCCCCC(=O)Nc1ccccc1)NO,88*,245*,-84,-4,-43,61*,97*
COc1ccc(C(O)c2ncc(-c3ccccc3F)[nH]2)cc1 (stereo unspecified),2,0,/,/,17,/,/
COCC(=O)Nc1ccc2c(c1)OC[C@H](C)N(C(=O)CC1CC1)C[C@@H](C)[C@H](OC)CN(C)C2=O,/,/,/,/,-3,/,/
SMILES,GAA850 FXN act,Wnt bcat act,MITF act,AHR act,esBAF inh,GAA30 counter,FXN GAA850 conf
Cc1ccnc(NC(=O)CCCOc2cc(=O)n(C)c3ccccc23)c1,8.8*!,-1,-6,22,-5,68*,61*
C[C@H]1CN([C@@H](C)CO)C(=O)c2cc(NC(=O)C3CCCCC3)ccc2O[C@@H]1CN(C)C(=O)Nc1ccc(C(F)(F)F)cc1,/,/,/,/,2,/,/
COc1ccc(/C=C2\N=C(c3ccccc3)N(c3ccc(C(=O)O)cc3)C2=O)cc1OC,9.3*,6,33,-5,12,41*,23*
Cc1cc(/C=C2\NC(=S)N(C)C2=O)ccc1N1CCCC1,7.6*,53*,50,17,65*,107*,50*
O=C(CSc1nccc(=O)[nH]1)N1N=C2/C(=C/c3ccco3)CCCC2C1c1ccco1 (stereo unspecified),0,13,-8,2,1,/,/
O=C(Nc1ccccc1)OCCOc1cccc(Br)c1,1,16,/,-5,11,/,/
COc1ccccc1C(=O)N=c1sc2c(C)ccc(OC)c2n1C,9.5*,23,?,62*,38,82*,32*
COc1ccc(N2C(=O)C3C(C2=O)C(C(=O)c2ccc(Cl)cc2)N2CCCC32)cc1 (stereo unspecified),8.4*,5,/,8,/,11,4
CCCC#Cc1ccc2c(c1)[C@@H]1[C@@H](CCN1S(=O)(=O)c1ccc(C)cc1)[C@@H](CO)N2C,/,/,/,/,-6,/,/
C[C@@H]1CN([C@H](C)CO)C(=O)c2cccc(NS(=O)(=O)c3ccc(F)cc3)c2O[C@@H]1CN(C)CC1CC1,/,/,/,/,6,/,/
Cc1ccc(S(=O)(=O)N(C)C[C@H]2OCCCC[C@H](C)Oc3ccc(NS(=O)(=O)c4ccc(F)cc4)cc3C(=O)N([C@@H](C)CO)C[C@H]2C)cc1,/,/,/,/,-3,/,/
COc1ccc([C@@H]2[C@@H]3C(=O)N(C(C)(C)C)C(=O)[C@@H]3[C@]3(CC(C)C)C(=O)N(c4cccc(F)c4)C(=O)N23)cc1,15*,2,9,1,9,46*,16*
C[C@@H]1CCCCO[C@@H](CN(C)Cc2ccc(Cl)c(Cl)c2)[C@@H](C)CN([C@H](C)CO)C(=O)c2cc(NC(=O)NC3CCCCC3)ccc2O1,/,/,/,/,-8,/,/
COCc1nc2oc3ccc(C)cc3c(=O)c2cc1C(=O)OC,7.9*,4,91*,0,16,119*,47*
CCOC(=O)c1c(CSc2ccc(C)cc2)n(C)c2cc(Br)c(O)c(CN(C)C)c12,11*,2,10,2,-32,14,15*
c1cnc(SCCOc2ccc3c(c2)CCC3)nc1,8.2*,/,/,2,9,101*,38*
C[C@H](NC(=O)C[C@H]1CC[C@@H](NC(=O)c2cccnc2)[C@@H](CO)O1)c1ccccc1,/,/,/,/,1,/,/
CCC(C)Nc1nc(N)c([N+](=O)[O-])c(NCc2ccccc2)n1 (stereo unspecified),4,4,2,/,-5,/,/
CC1CCN(C(=O)c2cc(-c3ccc4c(c3)OCO4)on2)CC1,4,24,?,-4,-8,/,/
CC(C)(C)S(=O)N1Cc2cc(C(=O)NCCCN3CCOCC3)nc(-c3cccc(-c4cccc(F)c4)c3)c2[C@H]1CCO (stereo partly specified),/,/,/,/,1,/,/
Cc1cc2nc(SCC(=O)Nc3ccccc3C(=O)O)[nH]c2cc1C,9.6*,10,-14,20,/,62*,18*
O=c1cc(-c2ccccc2)c2ccc(O)cc2o1,2,-1,5,2,/,/,/
C[C@@H]1CN([C@@H](C)CO)C(=O)c2cc(/C=C/c3ccccc3)cnc2O[C@@H]1CN(C)C(=O)Cc1cccnc1,/,/,/,/,-1,/,/
CCCOc1ccc(C(=O)NNC(=S)NC(=O)c2cccs2)cc1,-3,-6,-14,5,-20,/,/
COc1ccc(CN(C)C[C@H]2Oc3ccc(NS(=O)(=O)c4cn(C)cn4)cc3CC(=O)N([C@@H](C)CO)C[C@H]2C)cc1,/,/,/,/,-5,/,/
